# Measured values from article PMC4552634, “A New Set of Chemical Starting Points with Plasmodium falciparum Transmission-Blocking Potential for Antimalarial Drug Discovery” (PLoS ONE, 2015).
# The whole screen tested about 13,000 compounds, of which about 3,200 (25%) showed an effect of 50% or more. This is one part of the list.
# System: P. falciparum stage V gametocytes
# Design: BacTiter-Glo ATP luminescence viability of purified stage V gametocytes in 384-well plates, per cent inhibition versus DMSO
# Details: 48 h, 5 µM; inhibitor
row,SMILES,% Inhibition [%]
1,COc1cc2c(cc1C(F)(F)F)N(C(=O)Nc1cc(F)cc(-c3cccnn3)c1)CC2 [TCMDC-139045],-0.3523
2,O=C(/C=C/c1ccc(Cl)c(Cl)c1)NCCCCCN1CCC(NC(=O)Nc2ccc(F)c(F)c2)CC1 [TCMDC-135714],-48.39
3,O=C(Nc1ccc(Cl)cc1F)NC1CCN(CCCCCNC(=O)C2CC2c2ccc(Cl)c(Cl)c2)CC1 (stereo not drawn) [TCMDC-136258],66.19
4,Cc1cc(Cc2ccc(S(=O)(=O)c3cc4c(cc3O)CCN(C)CC4)cc2)ccc1Cl [TCMDC-135485],17.27
5,O=C(NC1CCCCC1)C1CCCN(C(=O)c2ccc(O)c(-c3ccc(Cl)c(Cl)c3)c2)C1 (centres unmarked) [TCMDC-140884],5.577
6,Fc1cccc(COc2ccc(Nc3ncnc4sc(C#C[C@H]5CC[C@H](CNCC(F)(F)F)N5)cc34)cc2Cl)c1 [TCMDC-135422],-57.82
7,O=C(NC(c1ccccc1)c1ccccc1)C(c1cc2ccccc2o1)N1CCN(C(c2ccccc2)c2ccccc2)CC1 (centres unmarked) [TCMDC-141009],-31.77
8,O=c1ccc2ccc(F)cc2n1CCN1CCC(NCc2ccc(-c3ccccn3)s2)CC1 [TCMDC-135133],2.874
9,O=S(=O)(NCCN1CCCC1)c1ccc(-c2ccc(CNC3Cc4ccccc4C3)cc2)s1 [TCMDC-132234],69.5
10,Cc1cccc2[nH]c(-c3cccc(-c4ccc(NC(=O)C5CCN(C)CC5)cc4)c3)nc12 [TCMDC-132189],100.5
11,CC(C)Sc1ccc(Cl)cc1CON1C(N)=NC(N)=NC1(C)C [TCMDC-131322],57.4
12,COc1ccc(CNC2CCN(C)CC2)cc1-c1ccc(S(=O)(=O)NCc2cccnc2)s1 [TCMDC-132261],20.62
13,Cc1ccccc1N1CCN(c2ccc(C(=O)Nc3ccccc3)cn2)CC1 [TCMDC-134582],6.226
14,O=[N+]([O-])c1ccc(Nc2nc(NCc3ccccc3)nc(N/N=C/c3ccccc3[N+](=O)[O-])n2)cc1 [TCMDC-124208],9.563
15,COc1ccc(Cl)cc1NC(=O)Nc1cc(C)nc2ccccc12 [TCMDC-125497],-49.54
16,OCC1CCN(Cc2ccc(-c3cccc(-c4nc5ccc(F)cc5[nH]4)c3)cc2)CC1 [TCMDC-133121],70.65
17,CNCc1cccc2[nH]c(-c3csc(Cc4cc(Cl)ccc4OCC(C)C)n3)nc12 [TCMDC-132172],92.59
18,Cc1cc(-c2ccc(S(=O)(=O)Nc3cc4c(cc3OC(C)C)CCN(C)CC4)cc2)ccc1Cl [TCMDC-141488],42.37
19,COc1cc(/C=C/C(=O)NC2CCC(N3CCC(c4ccccc4C)CC3)CC2)cc(OC)c1 (centres unmarked) [TCMDC-133516],-90.94
20,COc1ccc2ncc(F)c([C@H](O)CN3CCC(NCc4ccc5c(c4)NC(=O)CO5)CC3)c2c1 [TCMDC-135829],-7.754
21,COc1ccc(-c2cc(-c3nc4ccc(C(=O)N5CCOCC5)cc4[nH]3)c(=O)n(C)c2)cc1OC [TCMDC-135055],52.78
22,O=C1c2ccccc2C(=O)N1CCOc1c(Br)cc(Br)cc1CNCCCNc1cc(=O)c2ccccc2[nH]1 [TCMDC-140115],-3.219

row,SMILES,% Inhibition [%]
1,Nc1ncc(-c2ccccc2)cc1-c1cccc2ncccc12 [TCMDC-133415],19.97
2,CC(=O)Nc1nc(C(=O)Nc2cccc(-c3ccc(-c4nc5ccc(F)cc5[nH]4)cc3)c2)cs1 [TCMDC-137126],7.232
3,Cc1cc(N[C@@H](CC(C)C)C(=O)NCCc2ccccc2)nc(Nc2ccccc2)n1 [TCMDC-134742],-5.247
4,O=C(CC(=O)Nc1cc(Cl)cc(Cl)c1)Nc1cc(Cl)cc(Cl)c1 [TCMDC-124303],1.845
5,CC(=O)c1ccc2c(c1)CCN(CCC1CCC(NC(=O)c3cc4ccccc4[nH]3)CC1)CC2 (centres unmarked) [TCMDC-139776],-25.73
6,O=C(Nc1ccc(C(F)(F)F)cc1)NC1CCN(c2ccnc3ccccc23)C1 (centres unmarked) [TCMDC-133578],40.18
7,N#Cc1ccc(CN2CCCN(Cc3cccc(NC(=O)c4cc5ccccc5s4)c3)CC2)cc1 [TCMDC-141866],-28.76
8,Nc1nc(N)c2cc(NC(=O)c3ccc(Cl)c(Cl)c3)ccc2n1 [TCMDC-141982],63.61
9,CCCCCCN1CCC(CNCc2cccc([N+](=O)[O-])c2)CC1 [TCMDC-141211],17.53
10,CC1(C)NC(N)=NC(=N)N1OCCCO [TCMDC-131559],-1.825
11,COc1ccc(CN=C(N)Nc2nc(-c3ccc(OCCCn4ccnc4)cc3)cs2)cc1 [TCMDC-138934],9.829
12,CC(=O)Nc1cccc(Nc2c3ccccc3nc3ccccc23)c1 [TCMDC-123741],-71.42
13,CN1CCC(NCCS(=O)(=O)c2cccc(Nc3ccc(-c4cccc(F)c4)cn3)c2)CC1 [TCMDC-134370],8.325
14,COc1ccc2nccc([C@@H](O)CNCCCN(C)CCOc3cc(F)cc(F)c3)c2c1 [TCMDC-141051],75.1
15,CC(Cc1ccc(OCCCCOc2ccccc2)cc1)NCCc1ccc(Oc2ccccc2)cc1 (centres unmarked) [TCMDC-140021],88.65
16,NC1CCCN(Cc2ccc(-c3cccc(-c4nc5ccccc5[nH]4)c3)cc2)C1 (centres unmarked) [TCMDC-133880],58.58
17,Nc1nccc2ccc(-c3ccncc3)cc12 [TCMDC-138929],32.25
18,CN(C)CCOc1ccc2[nH]c(-c3cccc(OCc4ccccc4)c3)nc2c1C#N [TCMDC-133765],4.095
19,CCCOc1ccc2ccccc2c1CNCCCCCCNCc1c(OCCC)ccc2ccccc12 [TCMDC-137966],143.6
20,CCNc1cc(C(=O)N[C@@H](Cc2ccccc2)[C@H](O)CNC2(C(C)C)CCC2)cc(N2CCCCS2(=O)=O)c1 [TCMDC-135375],21.07
21,NC(=O)NC(=O)C=Cc1ccco1 [TCMDC-131644],-0.9845
22,Cc1cccc2[nH]c(-c3cccc(-c4cccc(NC(=O)c5cncn5C)c4)c3)nc12 [TCMDC-137063],85.59
